Data reported in PubChem BioAssay (EPA / NIEHS).
“And” between values parts separate entries of the source, which are not always exact repeats. Equal values may be shown once. Records with an inconclusive call do not appear. The source made the active and inactive calls. Rule for the calls: active = hit-call score of the fitted dose curve at least 0.9, where 1 is the maximum; inconclusive = response in the unintended direction; inactive = score below 0.9.

Test system: not listed separately
Test: TOX21_p53_BLA_p2_viability: Viability Assessment in the Tox21 HCT-116 p53 Agonism Beta-lactamase Assay, Phase 2 (AID 2283591);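 note: compound exposure lasted 16 h at 37 °C; actives lower the ATP signal meaning cytotoxicity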
Method in brief: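 HCT116 p53-bla cells, 4000/well, dosed after 5 h plating (217-fold dilution of DMSO stocks) and incubated 16 h at 37C. Viability taken as cellular ATP by CellTiter-Glo luminescence after 30 min RT; signal loss marks cytotoxicity.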

| Structure (SMILES) | outcome | AC50 |
| --- | --- | --- |
| CCC[C@@]1(CCc2ccccc2)CC(O)=C([C@H](CC)c2cccc(NS(=O)(=O)c3ccc(C(F)(F)F)cn3)c2)C(=O)O1 | inactive |  |
| COc1cc2c(Nc3ccc(Br)cc3F)ncnc2cc1OCC1CCN(C)CC1 | inactive |  |
| CO[C@@H]1[C@H](OC(=O)/C=C/C=C/C=C/C=C/C(=O)O)CC[C@]2(CO2)[C@H]1[C@@]1(C)O[C@@H]1CC=C(C)C | inactive |  |
| NC(N)=NCc1cccc(I)c1 | inactive |  |
| Nc1c2ccccc2nc2ccccc12 | inactive |  |
| Clc1cccc(Cl)c1NC1=NCCN1 | inactive |  |
| CCCC(=O)O[C@]1(C(=O)CCl)[C@@H](C)C[C@H]2[C@@H]3CCC4=CC(=O)C=C[C@]4(C)[C@@]3(F)C(=O)C[C@@]21C | inactive |  |
| CCCCCCNC(=O)n1cc(F)c(=O)[nH]c1=O |  | 0.709 µM (active) |
| CO[C@H]1C[C@@H]2CC[C@@H](C)[C@@](O)(O2)C(=O)C(=O)N2CCCC[C@H]2C(=O)O[C@H]([C@H](C)C[C@@H]2CC[C@@H](OCCO)[C@H](OC)C2)CC(=O)[C@H](C)/C=C(\C)[C@@H](O)[C@@H](OC)C(=O)[C@H](C)C[C@H](C)\C=C/C=C/C=C/1C |  | 19.2 µM (active) |
| Cc1nc(Nc2ncc(C(=O)Nc3c(C)cccc3Cl)s2)cc(N2CCN(CCO)CC2)n1 | inactive |  |
| Cc1c(O)cccc1C(=O)N[C@@H](CSc1ccccc1)[C@H](O)CN1C[C@H]2CCCC[C@H]2C[C@H]1C(=O)NC(C)(C)C |  | 36.3 µM (active) and 18.7 µM (active) |
| CC(=O)NCCCS(=O)(=O)O | inactive |  |
| O=C1Cc2cc(CCN3CCN(c4nsc5ccccc45)CC3)c(Cl)cc2N1 | inactive |  |
| C1=CCC(c2ccccc2)CC1 (stereo not drawn) | inactive |  |
| CN(C)CCOC(=O)COc1ccc(Cl)cc1 | inactive |  |
| O=C1C(=O)c2ncccc2-c2cccnc21 | inactive |  |
| CC1(C)S[C@@H]2[C@H](NC(=O)[C@H](N)c3ccc(O)cc3)C(=O)N2[C@H]1C(=O)O | inactive |  |
| CC1(C)N=C(N)N=C(N)N1c1ccc(Cl)cc1 |  | 6.72 µM (active) |
| CCCCC(=O)O[C@]1(C(=O)CO)[C@@H](C)C[C@H]2[C@@H]3CCC4=CC(=O)C=C[C@]4(C)[C@@]3(F)[C@@H](O)C[C@@]21C | inactive |  |
| NNc1nncc2ccccc12 | inactive |  |

| Structure (SMILES) | outcome | AC50 |
| --- | --- | --- |
| COC(=O)Nc1nc2ccc(Sc3ccccc3)cc2[nH]1 | inactive |  |
| C#CCC(Cc1cnc2nc(N)nc(N)c2n1)c1ccc(C(=O)N[C@@H](CCC(=O)O)C(=O)O)cc1 (stereo partly drawn) |  | 0.245 µM (active) |
| O=C(O)CN(CCN(CC(=O)O)CC(=O)O)CC(=O)O | inactive |  |
| CNC(=O)c1cc(Oc2ccc(NC(=O)Nc3ccc(Cl)c(C(F)(F)F)c3)cc2)ccn1 | inactive |  |
| O=c1[nH]c(=O)n([C@H]2C[C@H](O)[C@@H](CO)O2)cc1F | inactive |  |
| O=C(Nc1ccc(Cl)c(Cl)c1)C1CC1 | inactive |  |
| Cc1nc2ccccc2n1Cc1ccc(Cl)cc1 | inactive |  |
| Cc1nc2sccn2c(=O)c1CCN1CCC(=C(c2ccc(F)cc2)c2ccc(F)cc2)CC1 |  | 37.8 µM (active) |
| C[n+]1c2cc(N)ccc2cc2ccc(N)cc21 (tested in a mixture with another compound) | inactive |  |
| CCOC(=O)n1ccn(C)c1=S | inactive |  |
| COc1cc(C)c(/C=C/C(C)=C/C=C/C(C)=C/C(=O)O)c(C)c1C | inactive |  |
| CC1(C)[C@@H](O[C@H]2O[C@H](C(=O)O)[C@@H](O)[C@H](O)[C@H]2O[C@@H]2O[C@H](C(=O)O)[C@@H](O)[C@H](O)[C@H]2O)CC[C@]2(C)[C@H]3C(=O)C=C4[C@@H]5C[C@@](C)(C(=O)O)CC[C@]5(C)CC[C@@]4(C)[C@]3(C)CC[C@@H]12 | inactive |  |
| CC[C@@]1(O)C(=O)OCc2c1cc1n(c2=O)Cc2cc3c(CN(C)C)c(O)ccc3nc2-1 |  | 7.02 µM (active) |
| COc1ccc(Cl)cc1C(=O)NCCc1ccc(S(=O)(=O)NC(=O)NC2CCCCC2)cc1 | inactive |  |
| CC(C)(C)CC(C)(C)c1ccc(O)c(Cc2ccc(Cl)cc2Cl)c1 |  | 23 µM (active) |
| O=C(O)c1cccc(-c2noc(-c3ccccc3F)n2)c1 | inactive |  |
| Oc1c(I)cc(I)c2cccnc12 |  | 10.6 µM (active) |
| Cc1cc(Nc2ccccc2C(=O)O)ccc1Cl | inactive |  |
| CC(C)=CCC1=C(O)c2ccccc2C(=O)C1=O | inactive |  |

Molecular target: Cellular tumor antigen p53 (Homo sapiens) (UniProt P04637)
Test: TOX21_p53_BLA_p2_ratio: Tox21 HCT-116 p53 Agonism Beta-lactamase Assay, Ratio, Phase 2 (AID 2283592)
Method in brief: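 HCT116 p53-bla; 4000 cells/well; 5 h pre-incubation; cpd in DMSO, 217-fold dilution; 16 h 37C/5% CO2; CCF4-AM 2 h RT; Ex 405, Em 460/530 ratio; DMSO = baseline; positive fitting direction.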

Sequence of Cellular tumor antigen p53 (Homo sapiens) (P04637 whole entry, looked up): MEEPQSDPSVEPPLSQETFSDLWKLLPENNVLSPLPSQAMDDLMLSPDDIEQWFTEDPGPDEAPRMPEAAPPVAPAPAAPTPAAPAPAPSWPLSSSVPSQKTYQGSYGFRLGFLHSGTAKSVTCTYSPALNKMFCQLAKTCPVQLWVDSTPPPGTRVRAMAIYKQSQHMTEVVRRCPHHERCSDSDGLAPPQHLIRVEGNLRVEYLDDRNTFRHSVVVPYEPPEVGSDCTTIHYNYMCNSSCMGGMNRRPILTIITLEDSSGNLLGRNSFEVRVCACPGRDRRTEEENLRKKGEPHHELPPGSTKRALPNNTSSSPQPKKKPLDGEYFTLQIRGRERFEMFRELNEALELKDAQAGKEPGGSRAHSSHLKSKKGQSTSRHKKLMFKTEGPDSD

| Structure (SMILES) | outcome | AC50 |
| --- | --- | --- |
| CCC[C@@]1(CCc2ccccc2)CC(O)=C([C@H](CC)c2cccc(NS(=O)(=O)c3ccc(C(F)(F)F)cn3)c2)C(=O)O1 | inactive |  |
| COc1cc2c(Nc3ccc(Br)cc3F)ncnc2cc1OCC1CCN(C)CC1 | inactive |  |
| CO[C@@H]1[C@H](OC(=O)/C=C/C=C/C=C/C=C/C(=O)O)CC[C@]2(CO2)[C@H]1[C@@]1(C)O[C@@H]1CC=C(C)C | inactive |  |
| NC(N)=NCc1cccc(I)c1 | inactive |  |
| Nc1c2ccccc2nc2ccccc12 |  | 2.18 µM (active) and 2.99 µM (active) |
| Clc1cccc(Cl)c1NC1=NCCN1 | inactive |  |
| CCCC(=O)O[C@]1(C(=O)CCl)[C@@H](C)C[C@H]2[C@@H]3CCC4=CC(=O)C=C[C@]4(C)[C@@]3(F)C(=O)C[C@@]21C | inactive |  |
| CCCCCCNC(=O)n1cc(F)c(=O)[nH]c1=O |  | 0.77 µM (active) |
| CO[C@H]1C[C@@H]2CC[C@@H](C)[C@@](O)(O2)C(=O)C(=O)N2CCCC[C@H]2C(=O)O[C@H]([C@H](C)C[C@@H]2CC[C@@H](OCCO)[C@H](OC)C2)CC(=O)[C@H](C)/C=C(\C)[C@@H](O)[C@@H](OC)C(=O)[C@H](C)C[C@H](C)\C=C/C=C/C=C/1C |  | 17.9 µM (active) |
| Cc1nc(Nc2ncc(C(=O)Nc3c(C)cccc3Cl)s2)cc(N2CCN(CCO)CC2)n1 |  | 26.8 µM (active) |
| Cc1c(O)cccc1C(=O)N[C@@H](CSc1ccccc1)[C@H](O)CN1C[C@H]2CCCC[C@H]2C[C@H]1C(=O)NC(C)(C)C |  | 44.9 µM (active) and 20.2 µM (active) |
| CC(=O)NCCCS(=O)(=O)O | inactive |  |
| O=C1Cc2cc(CCN3CCN(c4nsc5ccccc45)CC3)c(Cl)cc2N1 | inactive |  |
| C1=CCC(c2ccccc2)CC1 (stereo not drawn) | inactive |  |
| CN(C)CCOC(=O)COc1ccc(Cl)cc1 | inactive |  |
| O=C1C(=O)c2ncccc2-c2cccnc21 |  | 1.01 µM (active) |
| CC1(C)S[C@@H]2[C@H](NC(=O)[C@H](N)c3ccc(O)cc3)C(=O)N2[C@H]1C(=O)O | inactive |  |
| CC1(C)N=C(N)N=C(N)N1c1ccc(Cl)cc1 |  | 28.2 µM (active) |
| CCCCC(=O)O[C@]1(C(=O)CO)[C@@H](C)C[C@H]2[C@@H]3CCC4=CC(=O)C=C[C@]4(C)[C@@]3(F)[C@@H](O)C[C@@]21C | inactive |  |
| NNc1nncc2ccccc12 | inactive |  |

| Structure (SMILES) | outcome | AC50 |
| --- | --- | --- |
| COC(=O)Nc1nc2ccc(Sc3ccccc3)cc2[nH]1 |  | 99.9 nM (active) and 139 nM (active) |
| C#CCC(Cc1cnc2nc(N)nc(N)c2n1)c1ccc(C(=O)N[C@@H](CCC(=O)O)C(=O)O)cc1 (stereo partly drawn) |  | 0.43 µM (active) |
| O=C(O)CN(CCN(CC(=O)O)CC(=O)O)CC(=O)O | inactive |  |
| CNC(=O)c1cc(Oc2ccc(NC(=O)Nc3ccc(Cl)c(C(F)(F)F)c3)cc2)ccn1 |  | 7.13 µM (active) |
| O=c1[nH]c(=O)n([C@H]2C[C@H](O)[C@@H](CO)O2)cc1F | inactive |  |
| O=C(Nc1ccc(Cl)c(Cl)c1)C1CC1 | inactive |  |
| Cc1nc2ccccc2n1Cc1ccc(Cl)cc1 | inactive |  |
| Cc1nc2sccn2c(=O)c1CCN1CCC(=C(c2ccc(F)cc2)c2ccc(F)cc2)CC1 |  | 36.5 µM (active) |
| C[n+]1c2cc(N)ccc2cc2ccc(N)cc21 (tested in a mixture with another compound) |  | 11.6 µM (active) |
| CCOC(=O)n1ccn(C)c1=S | inactive |  |
| COc1cc(C)c(/C=C/C(C)=C/C=C/C(C)=C/C(=O)O)c(C)c1C |  | 33.4 µM (active) |
| CC1(C)[C@@H](O[C@H]2O[C@H](C(=O)O)[C@@H](O)[C@H](O)[C@H]2O[C@@H]2O[C@H](C(=O)O)[C@@H](O)[C@H](O)[C@H]2O)CC[C@]2(C)[C@H]3C(=O)C=C4[C@@H]5C[C@@](C)(C(=O)O)CC[C@]5(C)CC[C@@]4(C)[C@]3(C)CC[C@@H]12 | inactive |  |
| CC[C@@]1(O)C(=O)OCc2c1cc1n(c2=O)Cc2cc3c(CN(C)C)c(O)ccc3nc2-1 |  | 0.807 µM (active) |
| COc1ccc(Cl)cc1C(=O)NCCc1ccc(S(=O)(=O)NC(=O)NC2CCCCC2)cc1 | inactive |  |
| CC(C)(C)CC(C)(C)c1ccc(O)c(Cc2ccc(Cl)cc2Cl)c1 |  | 35.4 µM (active) |
| O=C(O)c1cccc(-c2noc(-c3ccccc3F)n2)c1 | inactive |  |
| Oc1c(I)cc(I)c2cccnc12 | inactive |  |
| Cc1cc(Nc2ccccc2C(=O)O)ccc1Cl |  | 8.52 µM (active) |
| CC(C)=CCC1=C(O)c2ccccc2C(=O)C1=O |  | 1.36 µM (active) |
